Laboratory results from ChEMBL document CHEMBL2218924, “A broad activity screen in support of a chemogenomic map for kinase signalling research and drug discovery” (Biochem J, 2013).

The compounds below were run against T1, Calcium/calmodulin-dependent protein kinase type IV (Homo sapiens) (UniProt Q16566). Settings: at 1 µM.
T1 sequence (whole entry): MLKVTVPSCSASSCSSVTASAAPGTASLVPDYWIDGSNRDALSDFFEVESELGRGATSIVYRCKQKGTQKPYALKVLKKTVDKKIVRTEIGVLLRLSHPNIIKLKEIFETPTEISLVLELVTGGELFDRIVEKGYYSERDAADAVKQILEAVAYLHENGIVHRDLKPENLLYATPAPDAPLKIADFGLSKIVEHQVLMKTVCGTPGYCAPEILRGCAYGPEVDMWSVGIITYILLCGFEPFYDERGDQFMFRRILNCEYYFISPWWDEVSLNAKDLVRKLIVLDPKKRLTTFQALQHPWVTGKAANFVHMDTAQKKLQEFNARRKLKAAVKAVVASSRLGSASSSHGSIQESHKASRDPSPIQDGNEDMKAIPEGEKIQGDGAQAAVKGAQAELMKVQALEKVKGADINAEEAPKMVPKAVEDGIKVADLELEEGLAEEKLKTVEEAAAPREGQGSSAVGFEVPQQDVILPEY

Row | Compound | residual activity [%]
1 | COc1cc2nccc(Oc3ccc(NC(=O)Nc4cc(C)on4)c(Cl)c3)c2cc1OC | 123
2 | Nc1ncnc2[nH]nc(Nc3ccc(F)cc3)c12 | 100
3 | CC(C)(C)n1nc(Cc2cccc3ccccc23)c2c(N)ncnc21 | 122
4 | NCCNc1ncc(C(N)=O)c(Nc2cccc(C(F)(F)F)c2)n1 | 114
5 | CC(C)(C)c1nc2c3ccc(F)cc3c3c(=O)[nH]ccc3c2[nH]1 | 1
6 | O=C1NC(=O)c2c1c1c3ccccc3[nH]c1n1cncc21 | 61
7 | O=C(O)/C=C/c1cc(Br)c(Br)c(Br)c1Br | 94
8 | CCCCc1c(-c2ccc(OC)cc2)[nH]c2nccnc12 | 112
9 | O=C(CCCc1ccc(-c2ccccc2F)cc1)Nc1ccc(O)cc1 | 104
10 | Cn1sc(=O)n(Cc2ccccc2)c1=O | 73
11 | Nc1ncnc2c1cnn2-c1ccccc1 | 125
12 | Nc1ncnc2c1c(-c1ccc(Oc3ccccc3)cc1)cn2C1CCCC1 | 112
13 | O=C(c1ccccc1)c1ccc(N2CCOCC2)cc1O | 111
14 | Cn1c2ccccc2c2c3c(c4c5ccccc5n(CCC#N)c4c21)CNC3=O | 100
15 | COc1ccc2c(c1)c(C1=C(c3c[nH]c4ccccc34)C(=O)NC1=O)cn2CCCN(C)C | 105
16 | O=C1NC(=O)C(c2cn(CCCn3ccnc3)c3ccccc23)=C1Nc1ccccc1 | 106
17 | Nc1n[nH]c2nc3ccccc3nc12 | 121

These compounds were tested against T1, Calcium/calmodulin-dependent protein kinase type IV (Homo sapiens). Settings: at 10 µM.

Row | Compound | residual activity [%]
18 | NC(=O)Nc1sc(-c2ccc(F)cc2)cc1C(N)=O | 72
19 | COc1cc2nccc(Oc3ccc(NC(=O)Nc4cc(C)on4)c(Cl)c3)c2cc1OC | 54
20 | O=c1cc(N2CCOCC2)oc2c1ccc1ccccc12 | 103
21 | Nc1ncnc2[nH]nc(Nc3ccc(F)cc3)c12 | 104
22 | CC(C)(C)n1nc(Cc2cccc3ccccc23)c2c(N)ncnc21 | 74
23 | NCCNc1ncc(C(N)=O)c(Nc2cccc(C(F)(F)F)c2)n1 | 72
24 | CC(C)c1nn(-c2c(Cl)cccc2Cl)c2nc(Cc3ccc(OCCO)cc3)[nH]c(=O)c12 | 82
25 | CC(C)(C)c1nc2c3ccc(F)cc3c3c(=O)[nH]ccc3c2[nH]1 | 0
26 | O=C1NC(=O)c2c1c1c3ccccc3[nH]c1n1cncc21 | 62
27 | O=C(O)/C=C/c1cc(Br)c(Br)c(Br)c1Br | 80
28 | Cn1sc(=O)n(Cc2ccccc2)c1=O | 51
29 | Nc1ncnc2c1cnn2-c1ccccc1 | 92
30 | Nc1ncnc2c1c(-c1ccc(Oc3ccccc3)cc1)cn2C1CCCC1 | 85
31 | Cn1c2ccccc2c2c3c(c4c5ccccc5n(CCC#N)c4c21)CNC3=O | 58
32 | COc1ccc2c(c1)c(C1=C(c3c[nH]c4ccccc34)C(=O)NC1=O)cn2CCCN(C)C | 61
33 | O=C1NC(=O)C(c2cn(CCCn3ccnc3)c3ccccc23)=C1Nc1ccccc1 | 74
34 | Nc1n[nH]c2nc3ccccc3nc12 | 87
35 | O=c1cc(N2CCNCC2)oc2c(-c3ccccc3)cccc12 | 87
